The results in this text go back to PubChem BioAssay AID623868 (Vanderbilt High Throughput Screening Facility, 2012).

Each structure is given as a SMILES string. The whole screen tested about 2,100 compounds, of which about 760 (36%) were called active. Not all results are given here. Unmarked numbers belong to inactive results.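 Rule for the calls: active = thallium-flux fluorescence traces judged by eye to show enhanced or reduced glutamate response, manual score 1 or -1, so both directions (some results past the limit were not filed as active); inactive = the rest, including fluorescent or raised-baseline compounds.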

A short description of the test: non-GIRK thallium flux modulation in mGlu8 cells, confirmation, counter-screen for GIRK activator project, cell-based, HEK-293 rmGlu8, no GIRK (AID 623868).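 Note: extra codes mark interference with 3 for fluorescent and 4 for baseline rise.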 The note with it: thallium flux fluorescence, at 10 µM, actives lie on both sides, codes: 1 enhancer, -1 blocker, 0 none, thallium stimulus containing EC20 glutamate. For orientation: Counterscreens check selectivity or assay interference.
In the case of `COc1ccc(NC(=O)Nc2ccccc2C(=O)N2CCCC2)cc1`, the manual score is 0.
For `Cc1nc2ccc(NS(=O)(=O)c3ccc4c(c3)OCCO4)cc2s1`, the manual score was 0.
Then `CCc1ccc(CNCCNCC(C)O)cc1` (configuration not stated), with 0; and `O=C(Nc1nnc(-c2ccccc2Cl)o1)c1nc2ccccc2s1`, with 1 (active).
With `COC(=O)c1ccc(NC(=S)NC(=O)c2cc(-c3ccccc3)nc3ccccc23)cc1` the figure was 1 (active); with `CC(C)Sc1oc(-c2ccco2)nc1S(=O)(=O)c1ccccc1`, 0.
Turning to `CCN(c1ccc2c(c1)OCO2)S(=O)(=O)c1cc(Br)cc2c1N(C(=O)C1CC1)CC2`, the manual score is 0.
With `CCN(CC)CCn1c(=S)[nH]c2cc(Cl)ccc2c1=O` the figure was 0.5; with `CCc1ccc(Nc2nc3ccccc3c(=O)s2)cc1`, 1 (active); with `COc1ccccc1/C=C/C=N\N1CCN(Cc2ccccc2Cl)CC1`, 0.
Then `Cc1ccc(S(=O)(=O)N2CCN(C)CC2)cc1-c1nnc2c3ccccc3c(C)nn12`, with 0; and `O=C(c1cc(-c2ccccc2)on1)N1CCCC1`, with 0.
In the case of `CCc1cc(C(=O)NNC(=S)Nc2cc(C)ccc2C)cs1`, the manual score is 1 (active).
Then `COc1ccc(C2c3ccc4ccccc4c3Oc3ncn(CCN4CCOCC4)c(=N)c32)cc1` (configuration not stated), with 0.
Then `Cc1cccn2c(=O)c3cc(C#N)c(=NC(=O)c4cccnc4)n(CC4CCCO4)c3nc12` (configuration not stated), with 3; and `C=CCNC(=S)Nc1sc2c(c1C(=O)OCC)CC(C)(CC)OC2` (configuration not stated), with 1 (active); and `Clc1ccccc1-c1nnc2sc(-c3ccccn3)nn12`, with 0.
On to `CCOC(=O)CN1NC2(CCC(C(C)(C)C)CC2)NC1=S` (configuration not stated), for which the manual score is 0.
With `Cc1ccc(OC(=S)Nc2ccccc2)c(C)c1` the figure was 0; with `CCCOc1cccc(OCCSc2nc(C)cc(=O)[nH]2)c1`, 0.
Regarding `COC(=O)c1onc(C(=O)c2ccccc2)c1C(=O)OC`, the manual score is -1 (active).
With `O=C(c1cc2nc(-c3ccccc3)cc(-c3ccccc3)n2n1)N1CCN(C(=O)c2ccco2)CC1` the figure was -0.5; with `Cc1ccc(/C=N\NC(=O)c2cc([N+](=O)[O-])cc([N+](=O)[O-])c2)o1`, 1 (active); with `O=C(NC(Nc1nc2ccc([N+](=O)[O-])cc2s1)(C(F)(F)F)C(F)(F)F)c1ccccc1`, 1 (active).
Then `COc1ccc(C(=O)Nc2ccc(Oc3ncnc4sc(-c5ccccc5)cc34)cc2)cc1OC`, with 0; and `CC(C)CNC(=S)NC(=O)c1ccc(Cl)cc1Cl`, with 1 (active); and `CCC1c2ccc(C)n2CCN1C(=O)Nc1ccccc1C(=O)OC` (configuration not stated), with 0.
For the molecule `C/C(=N/NC(=O)c1cc(Cl)ccc1O)C12CC3CC(CC(C3)C1)C2`, the manual score was 0.
Then `CC(C)CNC(=S)Nc1ccc(Oc2ccccc2)cc1`, with 0; and `CC(C)C(=O)NC(=S)N(Cc1ccccc1)Cc1ccccc1`, with 1 (active).
Then `O=C(c1ccc(-c2ccccc2)cc1)N1CCN(c2ncccn2)CC1`, with 0; and `COC(=O)c1sc(N2C(=O)C(O)=C(C(=O)c3ccc(C)o3)C2c2ccc(F)cc2)nc1C` (configuration not stated), with -1 (active); and `Cn1cccc1CNC1CCCC1`, with 0.
With `O=C(Nc1nc(-c2cc3ccccc3oc2=O)cs1)c1ccc(Br)o1` the figure was 0.
For `Cc1ccccc1Cn1c(-c2cncs2)nc2ccccc21`, the manual score was 0.
`CCOC(=O)C1=C(C)NC2=C(C(=O)CC(c3ccc(OC)c(OC)c3)C2)C1c1ccc(C)o1` (configuration not stated): the manual score was 0.
In the case of `CC(=O)Oc1ccc2c(c1)Oc1cc(OC(C)=O)ccc1C21OC(=O)c2ccccc21`, the manual score is 3.
Then `O=C(Nc1nc2ccc(Cl)cc2s1)c1ccc(Br)o1`, with 0.5; and `Cc1cc(Cl)ccc1OCC(=O)Nc1ccccc1N1CCOCC1`, with 0.
With `O/N=C/c1cc(Cl)ccc1OCc1cccc2ccccc12` the figure was 0; with `O=C(NC(=S)N1CCCc2ccccc21)c1ccc([N+](=O)[O-])cc1`, 1 (active); with `O=C1NC(=S)SC1=C1CCCCCC1`, 1 (active).
Consider `C=C(C)CNC(=S)N/N=C1\CCCCc2ccccc21`, for which the manual score was 0.
Consider `O=S(=O)(c1ccc(-c2nnc(SCc3nnc(-c4ccccc4)o3)o2)cc1)N1CCCC1`, for which the manual score is 0.
With `O=C(NC(=S)Nc1nc2ccccc2s1)c1ccco1` the figure was 1 (active); with `CCCC(=O)n1nc(-c2ccccc2)nc1N`, 0; with `O=C(O)C1C2C=CC3(CN(C4CCCC4)C(=O)C13)O2` (configuration not stated), 0.
With `CCN(CC)C(=O)CSc1nc2ccccc2c(=O)n1-c1ccccc1OC` the figure was -1 (active); with `FC(F)(F)c1cccc(N2CCN(C(=S)NC3CCCCC3)CC2)c1`, 0.
Then `O=c1c2ccccc2nc(-c2ccccc2)n1/N=C/c1ccc([N+](=O)[O-])cc1`, with 0.
In the case of `Cc1c(N2C(=O)CS/C2=N\N=C\c2ccccc2O)c(=O)n(-c2ccccc2)n1C`, the manual score was 0.
For the molecule `CC1CCN(c2ccccc2NC(=S)NC(=O)c2ccco2)CC1`, the manual score is 1 (active).
Then `O=C(CN1C(=O)c2cccc3cccc(c23)C1=O)N1CCN(c2ccccn2)CC1`, with 3; and `S=C1NC(c2ccccc2)=NCN1c1ccc(Cl)cc1`, with 1 (active); and `COC(=O)[C@H]1CCCN1C(=O)Nc1cccc(Oc2c(F)c(F)c(F)c(F)c2F)c1`, with 0.
For the molecule `Cc1cc(NC(=O)c2ccccc2Oc2ccccc2)no1`, the manual score is -1 (active).
With `CC(C)(C)c1ccc(CN2C3=NCCCN3c3ccccc32)cc1` the figure was 0.
Then `CC1=NN(c2ccccc2)C(=O)C1C(=O)c1ccc(Cl)cc1` (configuration not stated), with 1 (active); and `O=C(/C=C/c1ccccc1)NC(NC(=S)Nc1cc(Cl)ccc1Cl)C(Cl)(Cl)Cl` (configuration not stated), with 0.
With `CCOC(=O)c1ccc(NC(=S)NC2CCCC2)cc1` the figure was 0; with `Fc1ccc(NC(=S)N/N=C/c2ccc(F)c(F)c2)c(F)c1`, 1 (active).
`O=C1NC(=S)S/C1=C\c1ccc(SCc2ccccc2)o1`: the manual score was 1 (active).
With `COc1ccccc1C(=O)NNC(=S)NC(=O)c1ccco1` the figure was 1 (active); with `CCCCC(=O)N1CCCC(c2nc3c(nnn3Cc3cc(C)ccc3C)c(=O)[nH]2)C1` (configuration not stated), 0; with `O=C(Nc1ccccc1)Nc1nccs1`, -0.5.
Then `CC1=NN(c2ccccc2)C(=O)/C1=C\c1c(C)[nH]n(-c2ccccc2)c1=O`, with 0.
With `Cc1[nH]n(-c2cccc3ccccc23)c(=O)c1/C=N/c1sc2c(c1C#N)CCC2` the figure was 1 (active).
